Only some compounds are listed: those with a hit (about 19% of all), similar ones and a draw of the others.
DT40 TDP1 no CPT – qHTS for Inhibitors of human tyrosyl-DNA phosphodiesterase 1 (TDP1): qHTS in cells in absence of CPT; 420,000 tested, 15% active; DT40 Tdp1-/- hTDP1 cells, no CPT, ATP luminescence, 48 h; Potency, µM (top dose mostly 46.2 µM), usual class: inhibitors; note: nearly all actives have a fitted effect of over 55% in size
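Compound effects on proliferation are scored in DT40 Tdp1-/-;hTDP1 cells in the absence of CPT. ATP levels (CellTiter-Glo luminescence) are recorded after a ≥48 hr, 37 °C incubation.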
Gal4-VP16 FLuc – Gal4-VP16 reporter inhibition counter-screen | Potency, µM (doses to about 53.6 µM), most hits filed as inhibitors | Drosophila S2 Gal4-VP16 UAS-luciferase, luminescence, 20 h | 310,000 tested, 3.5% active;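 note: Gal4-VP16 expression switched on by copper sulfate through the metallothionein promoter; nearly all actives have a fitted effect of over 50% in size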
TDP1 inh – blocks human tyrosyl-DNA phosphodiesterase 1 | Potency, µM (highest dose often 130 µM), actives largely listed as inhibitors | Q9NUW8 | recombinant TDP1, AlphaScreen DNA substrate cleavage | 350,000 tested, 0.28% active | AID 485290; note: nearly all actives have a fitted effect of over 40% in size
Target sequence (Q9NUW8 whole entry, looked up): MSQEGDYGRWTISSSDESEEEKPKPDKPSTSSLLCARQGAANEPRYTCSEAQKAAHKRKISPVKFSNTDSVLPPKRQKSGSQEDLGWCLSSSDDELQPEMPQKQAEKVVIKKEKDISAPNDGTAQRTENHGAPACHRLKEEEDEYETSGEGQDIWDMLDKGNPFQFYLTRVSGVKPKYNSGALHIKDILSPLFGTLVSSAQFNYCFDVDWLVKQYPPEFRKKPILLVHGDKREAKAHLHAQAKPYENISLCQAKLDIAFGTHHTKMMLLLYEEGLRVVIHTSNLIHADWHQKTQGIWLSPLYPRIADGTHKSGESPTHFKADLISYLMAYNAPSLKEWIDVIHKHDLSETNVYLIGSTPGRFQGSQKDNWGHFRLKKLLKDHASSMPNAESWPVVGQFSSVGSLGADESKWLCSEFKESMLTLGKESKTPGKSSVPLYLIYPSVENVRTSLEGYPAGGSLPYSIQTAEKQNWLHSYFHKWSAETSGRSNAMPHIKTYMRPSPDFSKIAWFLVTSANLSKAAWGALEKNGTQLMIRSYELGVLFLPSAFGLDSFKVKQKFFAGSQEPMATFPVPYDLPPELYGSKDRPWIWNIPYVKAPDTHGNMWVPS
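Recombinant human Tdp1 (E. coli-expressed, 1 nM final) preincubated with compounds 15 min at room temperature, then 5'-biotin/3'-phosphotyrosine-FITC DNA substrate (15 nM final) added for 5 min. AlphaScreen beads (10 ug/ml final) added 10 min; cleavage lowers signal.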
RORg inh – ROR gamma (mouse) transcription inhibition; P51450; Drosophila S2 Gal4-RORgamma UAS-luciferase reporter, 20 h; Potency, µM (doses to about 53.6 µM), actives largely listed as inhibitors; 310,000 tested, 5.4% active; AID 2551; note: nearly all actives have a fitted effect of over 60% in size
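Drosophila Schneider cells stably carrying a metallothionein-driven Gal4 DBD–ROR gamma fusion and a UAS-Photinus luciferase reporter were exposed to compound for 1 hr, then induced with copper sulfate (700 uM final) for 20 hr at ambient temperature before luminescence reading.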
TDP1 cell CPT – DT40-hTDP1 cell growth loss with CPT; chicken DT40 Tdp1-/-;hTDP1 cells + 20 nM CPT, ATP luminescence, 48 h; Potency, µM (titrated, usually from 46.2 µM), usual class: inhibitors; 420,000 tested, 12% active; AID 686979; note: nearly all actives have a fitted effect of over 55% in size
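Cell growth measured by CellTiter-Glo luminescence after a minimum 48 h, 37 C compound exposure with 20 nM CPT in Tdp1-knockout DT40 cells stably expressing hTDP1, seeded 400/well; qHTS titration format.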
Numbers stand for hits; - = inactive; ? = inconclusive; . = not tested or not shown; [ ] = dose if it differs, or a comment. Calls come from the whole dose curve; as a rule, active = well fitted curve in the direction sought with a large enough effect; inconclusive = small, poorly fitted or top-dose-only effect, or another doubt; inactive = no such curve, though single readings can be large; an effect the other way counts as inactive or inconclusive.

SMILES | DT40 TDP1 no CPT | Gal4-VP16 FLuc | TDP1 inh | RORg inh | TDP1 cell CPT
CC(=O)c1cccc(-c2ccnc3c2CC(C(=O)Nc2ccc(Cl)c(C(F)(F)F)c2)O3)c1 (stereo not given) | ? | . | . | . | 21µM
CC1CCN(c2ccc(NC(=S)NC(=O)c3ccco3)cc2)CC1 | ? | 7.08µM | - | 3.16µM | -
COc1cc(/C=C2/SC(=O)N(CC(=O)N3CCCC3)C2=O)ccc1Oc1ccc([N+](=O)[O-])cn1 | 20.6µM | - | - | - | ?
CC(C)(C)c1ccc(OC(=O)c2ccc(-n3cncn3)nc2)cc1 | . | - | - | - | .
COc1ccc(-n2c(N)c(C(=O)NCC3CCCO3)c3nc4ccccc4nc32)c(OC)c1 (stereo not given) | ? | - | - | - | ?
CCSC(N)=Nc1ccc(C(F)(F)F)cc1 | ? | . | - | . | -
CCn1c(SCC(=O)Nc2nnc(C)s2)nnc1C(C)NC(=O)c1ccccc1 (stereo not given) | - | - | - | - | -
O=C(CCNS(=O)(=O)c1ccc2c(c1)CCN2C(=O)C1CC1)Nc1ccc(F)cc1F | 13µM | . | - | . | 8.2µM
Cc1ccc2oc(=O)cc(CN3CCN(C/C=C/c4ccccc4)CC3)c2c1 | 16.4µM | - | - | - | ?
COCc1c(C(=O)NCCc2ccc(OC(F)F)cc2)oc2ccccc12 | 12µM | . | - | . | 13µM
Cc1c(C(=O)N2CCC2)oc2c(F)cccc12 | - | . | - | . | -
CC(=O)Nc1ccc(NC(=O)COC(=O)/C(=C/c2ccccc2)n2nnnc2C)cc1 | 13µM | ? | - | 16µM | 12µM
O=C(c1cccc([N+](=O)[O-])c1)N1CCN(c2ccc(Cl)cc2)CC1 | 14.6µM | - | - | ? | 20.6µM
CN(C)c1ccc(/C=C/c2ccnc3ccc([N+](=O)[O-])cc23)cc1 | ? | . | . | . | 11µM
Fc1ccc(-c2nnc(SCc3ncc(-c4ccccc4)o3)n2CC2CCCO2)cc1 (stereo not given) | ? | - | - | - | -
Fc1ccc(CN(C2=NCCN2)c2c(Cl)cccc2Cl)cc1 | . | . | - | . | .
CCN=C1S/C(=C\c2ccc(OCC)c(OC)c2)C(=O)N1CC | 20.6µM | - | - | ? | ?
O=c1c2sccc2nc(SCc2cc(=O)n3cc(Cl)ccc3n2)n1-c1ccc(F)cc1 | ? | - | - | ? | ?
CCc1ccccc1S(=O)(=O)Cc1ccc(C(=O)NCCc2ccc(Cl)cc2)o1 | 18µM | . | - | . | ?
CCCCCCOc1ccc(/C=N/NC(=O)C2CC2)cc1 | - | - | - | - | -
NCCSC1CC(=O)N(c2ccc(Cl)c(Cl)c2)C1=O (stereo not given) | - | - | - | - | -
CSc1ccc(CN(C)C(=O)c2cccc(S(=O)(=O)N3CCN(Cc4ccccc4)CC3)c2)cc1 | 13µM | . | . | . | 16µM
CN1CCN(C(=S)c2cn(Cc3cccc(F)c3)c3ccccc23)CC1 | 21µM | - | - | 13µM | ?
N#CC(C(=O)NCc1ccccc1)c1nc2ccccc2nc1N1CCCC1 (stereo not given) | ? | - | - | - | ?
O=C(CCSc1ccccc1)Nc1nc2c(s1)COc1ccccc1-2 | ? | ? | - | - | ?
SMILES | DT40 TDP1 no CPT | Gal4-VP16 FLuc | TDP1 inh | RORg inh | TDP1 cell CPT
Cc1ccc(S(=O)(=O)c2cc3c(=O)n4ccccc4nc3n(Cc3ccco3)c2=N)cc1C | ? | 18µM | - | ? | ?
COc1cc(C)c(NC(=S)Nc2cccc(Cl)c2)cc1OC | - | - | - | ? | -
CCOc1ccc(CN(C)CC(=O)NCc2ccc(F)cc2)cc1 | 21µM | - | . | - | ?
CN(C)S(=O)(=O)c1ccc(C(=O)Nc2nnc(Cc3ccccc3)s2)cc1 | - | - | - | - | -
CCCCC/C=C\C/C=C\C/C=C\C=C\C1CCCC(=O)O1 (stereo not given) | . | - | - | - | .
CCOC(=O)Nc1ccc2c3c(cccc13)-c1ccccc1-2 | 21µM | . | . | . | 18µM
O=[N+]([O-])c1cc(CN2CCCC2)ccc1Sc1ccc(Cl)cc1 | 8.2µM | -[10 µM] | - | - | 10.3µM
Cc1ccc(NC(=O)CSc2nnc(-c3ccc(S(=O)(=O)N4CCOCC4)cc3)n2C)cc1 | - | - | - | - | -
COc1ccc(CC(=O)NCc2nnc(SCC(=O)Nc3ccccc3)n2C)cc1 | - | - | - | - | -
COc1ccc(Br)cc1CNC(=O)Cn1c(=O)c2cccn2c2ccc(F)cc21 | 13µM | . | - | . | 4.6µM
COc1cc(OC)cc(N(C(=O)CNC(=O)c2cccs2)C(C(=O)NCC2CCCO2)c2ccc(OC)c(OC)c2)c1 (stereo not given) | - | - | - | - | -
C[C@@H]1CN([C@@H](C)CO)C(=O)c2cc(NC(=O)Nc3cccc4ccccc34)ccc2O[C@@H](C)CCCCO[C@H]1CN(C)C(=O)c1ccccc1 | 21µM | . | . | . | ?
O=C(CN(C1CCCCC1)S(=O)(=O)c1ccccc1)NCC1CCCO1 (stereo not given) | - | - | - | - | -
Cc1ccccc1CNC(=O)CN(c1cccc([N+](=O)[O-])c1)S(C)(=O)=O | - | -[10 µM] | - | - | -
COC(=O)c1ccc(N2CCC(c3cc(-c4ccc(OC)cc4)n[nH]3)CC2)c([N+](=O)[O-])c1 | 18µM | ? | - | - | 21µM

Source: PubChem
